Measured values reported in publication PMC7862700, “An all-to-all approach to the identification of sequence-specific readers for epigenetic DNA modifications on cytosine”.

Tests used:
Assay in all cases: DAPPL (digital affinity profiling via proximity ligation, sequencing); 10 mM Tris-HCl pH 7.5, 50 mM NaCl, 1 mM DTT, 4% glycerol, room temperature, 30 min; GST-TFs on glutathione beads, 16-mer random dsDNA library, 0.1% formaldehyde crosslink after washing; high values mean tight binding
FLI1 = target: T1, FLI1 (Homo sapiens, UniProt Q01543 1-452); details: protein: recombinant; tags: N-terminal GST; dsDNA, one strand shown
T1 sequence: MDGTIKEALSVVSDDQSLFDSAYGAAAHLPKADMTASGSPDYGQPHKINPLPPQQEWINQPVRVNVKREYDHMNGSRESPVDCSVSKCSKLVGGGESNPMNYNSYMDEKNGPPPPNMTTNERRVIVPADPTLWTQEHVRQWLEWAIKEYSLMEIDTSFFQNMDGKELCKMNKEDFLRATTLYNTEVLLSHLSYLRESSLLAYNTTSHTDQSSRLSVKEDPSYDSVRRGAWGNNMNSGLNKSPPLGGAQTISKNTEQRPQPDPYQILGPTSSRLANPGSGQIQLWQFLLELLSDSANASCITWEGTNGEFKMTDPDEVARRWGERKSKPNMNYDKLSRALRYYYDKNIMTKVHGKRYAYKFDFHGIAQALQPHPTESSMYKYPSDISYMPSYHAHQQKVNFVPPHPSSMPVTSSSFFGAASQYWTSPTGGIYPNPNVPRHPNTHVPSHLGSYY
Method in brief: (§1)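 Each value of binding signal is a hexamer's read frequency for a factor divided by the same hexamer's frequency in the tag-only sample. Barcoded, bead-captured GST fusions of human transcription factors made in yeast were pooled with that sample and incubated with 200 nmole of a random double-stranded 16-mer DNA library in Tris/NaCl/DTT/glycerol buffer at room temperature for 30 min. Washing, 0.1% formaldehyde crosslinking, proximity ligation, PCR and Illumina NextSeq500 sequencing followed.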

ELK1 = target: T2, ELK1 (Homo sapiens, UniProt P19419 1-428); details: protein: recombinant; tags: N-terminal GST; dsDNA, one strand shown
T2 sequence: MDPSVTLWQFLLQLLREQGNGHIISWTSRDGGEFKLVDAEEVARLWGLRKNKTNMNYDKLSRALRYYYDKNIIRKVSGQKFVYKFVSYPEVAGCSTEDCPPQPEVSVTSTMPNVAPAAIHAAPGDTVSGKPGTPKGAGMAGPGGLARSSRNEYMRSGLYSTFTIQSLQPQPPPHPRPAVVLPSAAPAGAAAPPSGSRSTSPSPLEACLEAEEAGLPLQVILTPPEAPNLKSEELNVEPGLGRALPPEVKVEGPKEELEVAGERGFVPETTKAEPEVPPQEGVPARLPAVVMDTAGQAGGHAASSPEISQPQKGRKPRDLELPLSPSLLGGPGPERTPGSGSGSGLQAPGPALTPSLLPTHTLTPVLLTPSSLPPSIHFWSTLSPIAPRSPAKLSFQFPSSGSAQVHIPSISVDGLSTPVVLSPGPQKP
Method in brief: as §1

GABPA = target: T3, GABPA (Homo sapiens, UniProt Q06546 1-454); details: protein: recombinant; tags: N-terminal GST; dsDNA, one strand shown
T3 sequence: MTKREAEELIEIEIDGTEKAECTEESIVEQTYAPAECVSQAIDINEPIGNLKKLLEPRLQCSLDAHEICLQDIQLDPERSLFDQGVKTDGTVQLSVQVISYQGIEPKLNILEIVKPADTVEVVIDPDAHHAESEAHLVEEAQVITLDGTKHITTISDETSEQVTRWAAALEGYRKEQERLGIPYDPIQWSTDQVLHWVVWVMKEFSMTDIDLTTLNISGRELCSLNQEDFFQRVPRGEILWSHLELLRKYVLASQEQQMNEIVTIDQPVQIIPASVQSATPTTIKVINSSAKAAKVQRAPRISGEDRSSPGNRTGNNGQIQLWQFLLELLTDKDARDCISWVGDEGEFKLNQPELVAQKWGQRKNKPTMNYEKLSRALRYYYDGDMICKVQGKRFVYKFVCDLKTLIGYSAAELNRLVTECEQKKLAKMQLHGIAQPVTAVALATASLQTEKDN
Method in brief: as §1

ERG = target: T4, ERG (Homo sapiens, UniProt P11308 1-479); details: protein: recombinant; tags: N-terminal GST; dsDNA, one strand shown
T4 sequence: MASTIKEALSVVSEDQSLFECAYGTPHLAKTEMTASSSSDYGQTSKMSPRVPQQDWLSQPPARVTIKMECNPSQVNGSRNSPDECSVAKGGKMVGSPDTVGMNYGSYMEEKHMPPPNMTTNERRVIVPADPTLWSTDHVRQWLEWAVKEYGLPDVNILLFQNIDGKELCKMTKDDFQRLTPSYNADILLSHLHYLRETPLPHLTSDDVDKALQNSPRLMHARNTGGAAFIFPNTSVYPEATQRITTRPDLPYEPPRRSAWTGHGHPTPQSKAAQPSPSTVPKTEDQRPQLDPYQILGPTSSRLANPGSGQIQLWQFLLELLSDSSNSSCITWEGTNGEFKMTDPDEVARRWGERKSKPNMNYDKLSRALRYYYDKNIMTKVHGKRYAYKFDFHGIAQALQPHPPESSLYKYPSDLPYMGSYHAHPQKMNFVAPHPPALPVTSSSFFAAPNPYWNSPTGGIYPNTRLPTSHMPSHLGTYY
Method in brief: as §1

ELF1 = ELF1 (Homo sapiens, UniProt P32519 1-619); details: protein: recombinant; tags: N-terminal GST; dsDNA, one strand shown
Method in brief: as §1

EHF = target: T5, EHF (Homo sapiens, UniProt Q9NZC4 1-300); details: protein: recombinant; tags: N-terminal GST; dsDNA, one strand shown
T5 sequence: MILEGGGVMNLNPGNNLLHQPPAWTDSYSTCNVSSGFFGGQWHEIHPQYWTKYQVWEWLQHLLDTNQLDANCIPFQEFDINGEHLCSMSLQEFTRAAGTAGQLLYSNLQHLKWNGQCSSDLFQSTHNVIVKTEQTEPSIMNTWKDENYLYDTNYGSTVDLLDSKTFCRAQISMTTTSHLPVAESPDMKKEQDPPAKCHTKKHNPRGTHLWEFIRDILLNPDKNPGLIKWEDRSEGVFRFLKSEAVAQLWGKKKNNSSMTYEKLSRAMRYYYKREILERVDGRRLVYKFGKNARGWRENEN
Method in brief: as §1

SPI1 = SPI1 (Homo sapiens, UniProt P17947 1-270); details: protein: recombinant; tags: N-terminal GST; dsDNA, one strand shown
Method in brief: as §1

SPIB = SPIB (Homo sapiens, UniProt Q01892 1-262); details: protein: recombinant; tags: N-terminal GST; dsDNA, one strand shown
Method in brief: as §1

ELK3 = target: T6, ELK3 (Homo sapiens, UniProt P41970 1-407); details: protein: recombinant; tags: N-terminal GST; dsDNA, one strand shown
T6 sequence: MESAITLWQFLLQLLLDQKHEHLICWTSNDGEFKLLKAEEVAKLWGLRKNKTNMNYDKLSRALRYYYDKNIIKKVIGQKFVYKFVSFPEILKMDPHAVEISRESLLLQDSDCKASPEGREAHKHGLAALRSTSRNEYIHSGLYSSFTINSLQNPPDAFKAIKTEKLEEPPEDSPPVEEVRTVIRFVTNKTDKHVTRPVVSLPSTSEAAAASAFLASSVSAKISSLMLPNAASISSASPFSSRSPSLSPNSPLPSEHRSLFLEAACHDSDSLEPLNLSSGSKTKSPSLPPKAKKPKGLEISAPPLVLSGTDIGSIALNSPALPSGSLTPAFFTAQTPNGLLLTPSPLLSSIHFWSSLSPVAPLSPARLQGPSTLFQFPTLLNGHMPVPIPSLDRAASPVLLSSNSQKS
Method in brief: as §1

FEV = target: T7, FEV (Homo sapiens, UniProt Q99581 1-238); details: protein: recombinant; tags: N-terminal GST; dsDNA, one strand shown
T7 sequence: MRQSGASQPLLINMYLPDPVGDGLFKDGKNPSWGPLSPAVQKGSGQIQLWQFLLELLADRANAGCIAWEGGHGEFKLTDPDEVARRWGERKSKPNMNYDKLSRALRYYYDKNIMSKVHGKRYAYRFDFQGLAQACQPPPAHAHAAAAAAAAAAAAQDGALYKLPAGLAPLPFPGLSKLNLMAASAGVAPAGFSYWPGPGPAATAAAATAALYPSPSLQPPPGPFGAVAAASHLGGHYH
Method in brief: as §1

ETV5 = ETV5 (Homo sapiens, UniProt P41161 1-510); details: protein: recombinant; tags: N-terminal GST; dsDNA, one strand shown
Method in brief: as §1

HSF1 = HSF1 (Homo sapiens, UniProt Q00613 1-529); details: protein: recombinant; tags: N-terminal GST; chain copies: 3; dsDNA, one strand shown
Method in brief: as §1

SPIC = target: T8, SPIC (Homo sapiens, UniProt Q8N5J4 1-248); details: protein: recombinant; tags: N-terminal GST; dsDNA, one strand shown
T8 sequence: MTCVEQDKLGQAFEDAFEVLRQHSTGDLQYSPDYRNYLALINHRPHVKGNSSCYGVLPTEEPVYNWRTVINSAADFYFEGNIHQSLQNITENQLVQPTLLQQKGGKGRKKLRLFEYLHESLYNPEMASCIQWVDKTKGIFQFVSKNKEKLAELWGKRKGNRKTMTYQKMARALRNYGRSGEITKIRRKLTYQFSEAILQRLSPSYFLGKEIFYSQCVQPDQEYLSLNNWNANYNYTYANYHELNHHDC
Method in brief: as §1

ELF4 = ELF4 (Homo sapiens, UniProt Q99607 1-663); details: protein: recombinant; tags: N-terminal GST; dsDNA, one strand shown
Method in brief: as §1

ELK4 = target: T9, ELK4 (Homo sapiens, UniProt P28324-2 1-405); details: protein: recombinant; tags: N-terminal GST; dsDNA, one strand shown
T9 sequence: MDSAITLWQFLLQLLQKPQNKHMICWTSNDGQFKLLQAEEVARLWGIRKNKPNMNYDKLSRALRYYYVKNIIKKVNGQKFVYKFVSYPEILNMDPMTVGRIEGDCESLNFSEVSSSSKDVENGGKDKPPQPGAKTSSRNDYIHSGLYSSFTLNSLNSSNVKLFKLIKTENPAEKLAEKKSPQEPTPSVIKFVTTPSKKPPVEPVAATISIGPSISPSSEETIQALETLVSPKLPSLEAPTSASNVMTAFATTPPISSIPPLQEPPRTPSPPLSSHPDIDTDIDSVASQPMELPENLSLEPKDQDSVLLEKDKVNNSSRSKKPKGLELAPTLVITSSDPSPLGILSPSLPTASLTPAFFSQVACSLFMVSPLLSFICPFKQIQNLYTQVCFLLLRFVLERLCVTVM
Method in brief: as §1

ETV2 = target: T10, ETV2 (Homo sapiens, UniProt O00321 1-342); details: protein: recombinant; tags: N-terminal GST; dsDNA, one strand shown
T10 sequence: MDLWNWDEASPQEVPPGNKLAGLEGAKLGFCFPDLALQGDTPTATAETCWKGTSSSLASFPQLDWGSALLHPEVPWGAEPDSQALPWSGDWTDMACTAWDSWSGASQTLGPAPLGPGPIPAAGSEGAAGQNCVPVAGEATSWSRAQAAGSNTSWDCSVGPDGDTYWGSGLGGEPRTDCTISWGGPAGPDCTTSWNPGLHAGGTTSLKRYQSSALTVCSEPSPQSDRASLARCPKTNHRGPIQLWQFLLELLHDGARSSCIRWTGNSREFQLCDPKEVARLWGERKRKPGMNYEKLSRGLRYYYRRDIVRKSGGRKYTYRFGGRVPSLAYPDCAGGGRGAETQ
Method in brief: as §1

ELF3 = target: T11, ELF3 (Homo sapiens, UniProt P78545 1-371); details: protein: recombinant; tags: N-terminal GST; dsDNA, one strand shown
T11 sequence: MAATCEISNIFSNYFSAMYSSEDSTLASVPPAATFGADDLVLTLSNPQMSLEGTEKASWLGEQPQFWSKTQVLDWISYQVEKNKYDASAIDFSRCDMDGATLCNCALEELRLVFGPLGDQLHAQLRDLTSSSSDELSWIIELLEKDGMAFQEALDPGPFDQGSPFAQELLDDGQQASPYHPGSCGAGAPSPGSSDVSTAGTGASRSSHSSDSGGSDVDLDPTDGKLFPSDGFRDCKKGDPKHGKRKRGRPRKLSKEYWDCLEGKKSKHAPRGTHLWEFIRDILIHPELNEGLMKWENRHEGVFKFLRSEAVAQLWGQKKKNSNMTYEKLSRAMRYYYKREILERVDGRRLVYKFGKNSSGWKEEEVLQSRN
Method in brief: as §1

CRX = CRX (Homo sapiens, UniProt O43186 1-299); details: protein: recombinant; tags: N-terminal GST; dsDNA, one strand shown
Method in brief: as §1

ETV1 = ETV1 (Homo sapiens, UniProt P50549 1-477); details: protein: recombinant; tags: N-terminal GST; dsDNA, one strand shown
Method in brief: as §1

Chain of ELF1 (P32519 whole entry): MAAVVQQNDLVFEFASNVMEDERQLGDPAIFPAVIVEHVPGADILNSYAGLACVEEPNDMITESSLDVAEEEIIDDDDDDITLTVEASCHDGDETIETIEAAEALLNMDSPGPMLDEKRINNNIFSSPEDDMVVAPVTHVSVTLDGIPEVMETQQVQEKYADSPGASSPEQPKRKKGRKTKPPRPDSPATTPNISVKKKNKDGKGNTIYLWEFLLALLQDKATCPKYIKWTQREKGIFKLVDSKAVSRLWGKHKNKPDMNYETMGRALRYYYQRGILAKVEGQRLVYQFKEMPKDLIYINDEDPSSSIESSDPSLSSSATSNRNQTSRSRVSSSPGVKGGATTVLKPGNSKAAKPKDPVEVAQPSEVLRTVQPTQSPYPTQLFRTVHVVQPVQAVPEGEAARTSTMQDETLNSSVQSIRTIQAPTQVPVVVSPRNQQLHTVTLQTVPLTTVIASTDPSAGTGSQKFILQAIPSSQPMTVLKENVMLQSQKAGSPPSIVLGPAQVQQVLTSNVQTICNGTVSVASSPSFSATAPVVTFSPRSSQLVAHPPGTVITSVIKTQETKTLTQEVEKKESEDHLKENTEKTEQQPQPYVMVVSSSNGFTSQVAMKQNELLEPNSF
Chain of HSF1 (Q00613 whole entry): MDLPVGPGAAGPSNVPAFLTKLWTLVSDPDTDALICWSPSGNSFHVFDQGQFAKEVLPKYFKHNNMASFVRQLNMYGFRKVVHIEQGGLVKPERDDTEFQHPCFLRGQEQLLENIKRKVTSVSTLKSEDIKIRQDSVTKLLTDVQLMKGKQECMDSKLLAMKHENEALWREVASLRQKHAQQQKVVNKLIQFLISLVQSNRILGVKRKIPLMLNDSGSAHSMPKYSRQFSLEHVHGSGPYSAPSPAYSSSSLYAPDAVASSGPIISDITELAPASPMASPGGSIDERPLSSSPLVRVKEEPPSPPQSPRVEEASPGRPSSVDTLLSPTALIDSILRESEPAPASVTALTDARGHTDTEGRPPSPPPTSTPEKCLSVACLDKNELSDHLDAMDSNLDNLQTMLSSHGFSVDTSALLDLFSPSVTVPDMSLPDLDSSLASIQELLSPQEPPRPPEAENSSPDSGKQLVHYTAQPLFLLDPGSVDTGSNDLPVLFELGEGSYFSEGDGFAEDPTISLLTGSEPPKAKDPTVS
Chain of SPIB (Q01892 whole entry): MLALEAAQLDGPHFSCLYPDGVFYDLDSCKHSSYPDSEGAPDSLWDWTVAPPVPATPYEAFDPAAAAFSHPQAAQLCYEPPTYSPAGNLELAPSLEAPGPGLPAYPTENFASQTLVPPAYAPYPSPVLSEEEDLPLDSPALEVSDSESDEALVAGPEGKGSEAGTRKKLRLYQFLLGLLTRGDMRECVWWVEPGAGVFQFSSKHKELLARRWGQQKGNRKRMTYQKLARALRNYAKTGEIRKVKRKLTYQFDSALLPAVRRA
Chain of ETV1 (P50549 whole entry): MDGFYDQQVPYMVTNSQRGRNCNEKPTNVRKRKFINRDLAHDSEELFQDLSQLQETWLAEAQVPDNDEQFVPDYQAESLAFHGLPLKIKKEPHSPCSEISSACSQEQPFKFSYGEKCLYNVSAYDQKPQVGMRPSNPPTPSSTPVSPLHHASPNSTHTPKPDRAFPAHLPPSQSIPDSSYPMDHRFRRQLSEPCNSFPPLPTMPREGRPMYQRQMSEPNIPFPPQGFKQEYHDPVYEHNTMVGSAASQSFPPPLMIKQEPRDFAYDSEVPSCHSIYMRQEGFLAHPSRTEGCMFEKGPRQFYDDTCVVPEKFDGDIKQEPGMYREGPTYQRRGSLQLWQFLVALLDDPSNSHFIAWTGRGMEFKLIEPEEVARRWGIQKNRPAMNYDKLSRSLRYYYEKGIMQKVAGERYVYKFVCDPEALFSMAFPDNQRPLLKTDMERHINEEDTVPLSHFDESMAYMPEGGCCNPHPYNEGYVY
Chain of CRX (O43186 whole entry): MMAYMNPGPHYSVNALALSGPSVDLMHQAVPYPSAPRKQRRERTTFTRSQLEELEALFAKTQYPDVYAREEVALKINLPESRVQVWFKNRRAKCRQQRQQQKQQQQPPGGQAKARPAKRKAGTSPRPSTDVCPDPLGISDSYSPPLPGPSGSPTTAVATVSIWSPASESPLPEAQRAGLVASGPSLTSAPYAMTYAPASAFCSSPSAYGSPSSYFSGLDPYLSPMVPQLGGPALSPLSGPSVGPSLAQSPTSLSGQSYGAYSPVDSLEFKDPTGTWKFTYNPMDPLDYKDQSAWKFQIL
Chain of ELF4 (Q99607 whole entry): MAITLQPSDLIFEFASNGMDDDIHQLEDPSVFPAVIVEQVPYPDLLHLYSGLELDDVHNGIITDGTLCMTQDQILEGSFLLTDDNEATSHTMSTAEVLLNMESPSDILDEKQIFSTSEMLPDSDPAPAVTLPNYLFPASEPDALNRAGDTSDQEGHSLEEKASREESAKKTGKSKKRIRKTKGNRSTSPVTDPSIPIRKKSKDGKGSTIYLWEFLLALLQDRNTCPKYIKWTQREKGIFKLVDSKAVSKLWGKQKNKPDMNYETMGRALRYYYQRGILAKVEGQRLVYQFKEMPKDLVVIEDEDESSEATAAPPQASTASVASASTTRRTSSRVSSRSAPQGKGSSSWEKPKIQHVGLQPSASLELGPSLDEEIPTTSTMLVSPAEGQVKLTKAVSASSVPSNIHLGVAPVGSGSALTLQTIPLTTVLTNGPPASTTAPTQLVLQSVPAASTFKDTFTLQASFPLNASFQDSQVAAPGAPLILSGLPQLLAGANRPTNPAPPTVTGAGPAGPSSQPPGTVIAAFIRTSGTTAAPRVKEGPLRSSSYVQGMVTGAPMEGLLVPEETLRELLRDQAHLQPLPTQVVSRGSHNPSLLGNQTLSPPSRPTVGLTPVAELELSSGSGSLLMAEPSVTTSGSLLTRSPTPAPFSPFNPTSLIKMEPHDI
Chain of ETV5 (P41161 whole entry): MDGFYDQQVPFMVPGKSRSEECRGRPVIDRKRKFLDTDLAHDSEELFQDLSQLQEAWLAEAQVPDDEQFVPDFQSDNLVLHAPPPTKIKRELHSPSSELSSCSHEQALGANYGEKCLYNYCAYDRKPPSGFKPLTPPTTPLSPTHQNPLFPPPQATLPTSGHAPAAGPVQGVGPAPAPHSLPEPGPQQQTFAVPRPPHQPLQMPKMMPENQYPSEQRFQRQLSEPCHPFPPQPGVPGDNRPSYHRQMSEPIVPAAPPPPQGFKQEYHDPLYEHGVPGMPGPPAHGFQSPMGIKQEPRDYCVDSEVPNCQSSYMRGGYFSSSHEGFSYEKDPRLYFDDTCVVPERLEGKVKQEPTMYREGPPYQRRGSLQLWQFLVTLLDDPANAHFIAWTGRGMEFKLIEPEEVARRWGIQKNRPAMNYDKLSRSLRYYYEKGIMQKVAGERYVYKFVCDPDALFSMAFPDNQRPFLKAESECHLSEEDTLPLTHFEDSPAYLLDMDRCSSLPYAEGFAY

AACAAC
binding signal (FLI1): 1.24 fold enrichment (6-mer frequency, TF over GST control) | binding signal (ELK1): 1.31 fold enrichment (6-mer frequency, TF over GST control) | binding signal (GABPA): 1.24 fold enrichment (6-mer frequency, TF over GST control) | binding signal (ERG): 1.29 fold enrichment (6-mer frequency, TF over GST control) | binding signal (ELF1): 1.3 fold enrichment (6-mer frequency, TF over GST control) | binding signal (EHF): 1.29 fold enrichment (6-mer frequency, TF over GST control) | binding signal (SPI1): 1.3 fold enrichment (6-mer frequency, TF over GST control) | binding signal (SPIB): 1.23 fold enrichment (6-mer frequency, TF over GST control) | binding signal (ELK3): 1.34 fold enrichment (6-mer frequency, TF over GST control) | binding signal (FEV): 1.26 fold enrichment (6-mer frequency, TF over GST control) | binding signal (ETV5): 1.24 fold enrichment (6-mer frequency, TF over GST control) | binding signal (HSF1): 1.14 fold enrichment (6-mer frequency, TF over GST control) | binding signal (SPIC): 1.2 fold enrichment (6-mer frequency, TF over GST control) | binding signal (ELF4): 1.26 fold enrichment (6-mer frequency, TF over GST control) | binding signal (ELK4): 1.27 fold enrichment (6-mer frequency, TF over GST control) | binding signal (ETV2): 1.34 fold enrichment (6-mer frequency, TF over GST control) | binding signal (ELF3): 1.31 fold enrichment (6-mer frequency, TF over GST control) | binding signal (CRX): 1.04 fold enrichment (6-mer frequency, TF over GST control) | binding signal (ETV1): 1.23 fold enrichment (6-mer frequency, TF over GST control)
